From PubChem BioAssay AID1159580 (chemical genetic matrix, 2015)
“And” between values parts separate entries of the source, which are not always exact repeats. Equal values may be shown once. Among all 5,500 compounds or so, about 2,000 (36%) were called active. Inconclusive results (about 18%) are left out. Cut-off read from the data, not from the text of the source: active = normalized growth mostly below about 0.91 (no sharp cut-off); inconclusive = no clear call, values can overlap the other calls; inactive = mostly above about 0.92. The list shows a part of the results.

Test: chemical genetic growth profiling, strain panel (AID 1159580);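 note: tested at 20 µM; growth read once vehicle control cultures reached saturation at 30 °C; 1 = growth at the plate median or of vehicle wells; lower values mean less growth of the strain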
Details: S. cerevisiae deletion strains, growth OD

Measured: normalized growth

Oc1ccc2c3c1OC1[C@@H](O)CC[C@@]4(O)[C@@H](C2)N(CC2CCC2)CC[C@]314 (stereo partly specified)
inactive: locus YAL013W, strain DEP1, stronger effect = lower value 1.01 | locus YAL021C, strain ccr4, stronger effect = lower value 0.987 | locus YAL026C, strain drs2, stronger effect = lower value 1.02 | locus YAL030W, strain snc1, stronger effect = lower value 0.981 | locus YBL061C, strain skt5, stronger effect = lower value 0.997 | locus YBR009C, strain hhf1, stronger effect = lower value 1.01 | locus YBR021W, strain FUR4, stronger effect = lower value 1.02 | locus YBR023C, strain chs3, stronger effect = lower value 0.993 | locus YBR171W, strain sec66, stronger effect = lower value 0.974 | locus YBR229C, strain ROT2, stronger effect = lower value 1.02 | locus YBR231C, strain swc5, stronger effect = lower value 0.997 | locus YBR279W, strain paf1, stronger effect = lower value 0.999 | locus YCL011C, strain gbp2, stronger effect = lower value 1.01 | locus YCL016C, strain dcc1, stronger effect = lower value 1.02 | locus YCL029C, strain bik1, stronger effect = lower value 1.03 | locus YCL061C, strain MRC1, stronger effect = lower value 1 | locus YCL069W, strain vba3, stronger effect = lower value 0.993 | locus YCR088W, strain abp1, stronger effect = lower value 1.01 | locus YDL005C, strain med2, stronger effect = lower value 0.989 | locus YDL035C, strain GPR1, stronger effect = lower value 1.02 | locus YDL040C, strain nat1, stronger effect = lower value 1 | locus YDL074C, strain BRE1, stronger effect = lower value 1.04 | locus YDL101C, strain DUN1, stronger effect = lower value 1.02 | locus YDL134C, strain PPH21, stronger effect = lower value 1.02 | locus YDL185W, strain tfp1, stronger effect = lower value 1.02 | locus YDL192W, strain arf1, stronger effect = lower value 1.02 | locus YDR001C, strain nth1, stronger effect = lower value 1.02 | locus YDR069C, strain doa4, stronger effect = lower value 1 | locus YDR101C, strain arx1, stronger effect = lower value 1.01 | locus YDR137W, strain rgp1, stronger effect = lower value 1.01 | locus YDR150W, strain NUM1, stronger effect = lower value 1.02 | locus YDR159W, strain sac3, stronger effect = lower value 0.987 | locus YDR162C, strain NBP2, stronger effect = lower value 1.02 | locus YDR195W, strain ref2 0.974 | locus YDR297W, strain sur2, stronger effect = lower value 1.01 | locus YDR318W, strain mcm21, stronger effect = lower value 1.02 | locus YDR334W, strain swr1, stronger effect = lower value 0.994 | locus YDR335W, strain msn5, stronger effect = lower value 1 | locus YDR388W, stronger effect = lower value 1.01 | locus YDR392W, strain spt3, stronger effect = lower value 1.01 | locus YDR502C, strain sam2, stronger effect = lower value 1.02 | locus YEL003W, strain gim4, stronger effect = lower value 1 | locus YEL037C, strain rad23, stronger effect = lower value 0.988 | locus YEL061C, strain CIN8 (second series), stronger effect = lower value 0.99 | locus YEL061C, strain CIN8, stronger effect = lower value 1.01 | locus YER015W, strain faa2, stronger effect = lower value 0.996 | locus YER016W, strain bim1, stronger effect = lower value 1.01 | locus YER110C, stronger effect = lower value 1.02 | locus YER111C, strain swi4, stronger effect = lower value 0.997 | locus YER155C, strain BEM2 (second series), stronger effect = lower value 0.963 | locus YER155C, strain BEM2, stronger effect = lower value 1.01 | locus YER167W, strain BCK2, stronger effect = lower value 1.02 | locus YFR010W, strain ubp6, stronger effect = lower value 0.978 | locus YGL078C, strain dbp3, stronger effect = lower value 1.01 | locus YGL086W, strain mad1, stronger effect = lower value 1.01 | locus YGL167C, strain pmr1, stronger effect = lower value 0.99 | locus YGL173C, strain kem1, stronger effect = lower value 0.98 | locus YGL227W, strain vid30, stronger effect = lower value 0.986 | locus YGL240W, strain doc1, stronger effect = lower value 1.01 | locus YGL248W, strain PDE1, stronger effect = lower value 1.02 | locus YGL253W, strain hxk2, stronger effect = lower value 1.01 | locus YGR078C, strain PAC10, stronger effect = lower value 1.03 | locus YGR135W, strain pre9, stronger effect = lower value 1.01 | locus YGR229C, strain SMI1, stronger effect = lower value 1.03 | locus YGR252W, strain gcn5, stronger effect = lower value 0.984 | locus YHR013C, strain ard1, stronger effect = lower value 0.973 | locus YHR027C, strain rpn1, stronger effect = lower value 0.996 | locus YHR030C, strain SLT2, stronger effect = lower value 1.02 and 0.983 | locus YHR079C, strain IRE1 (second series), stronger effect = lower value 1.02 | locus YHR079C, strain IRE1, stronger effect = lower value 0.966 | locus YHR094C, strain hxt1, stronger effect = lower value 1.01 | locus YHR129C, strain ARP1, stronger effect = lower value 1 | locus YHR142W, strain chs7, stronger effect = lower value 1.01 | locus YHR200W, strain rpn10, stronger effect = lower value 1.01 | locus YIL066C, strain RNR3, stronger effect = lower value 1.02 | locus YIL073C, strain SPO22, stronger effect = lower value 1.07 | locus YIL125W, strain kgd1, stronger effect = lower value 1.01 | locus YIR030C, strain dcg1, stronger effect = lower value 1.01 | locus YJL092W, strain hpr5, stronger effect = lower value 0.99 | locus YJL095W, strain BCK1 (second series), stronger effect = lower value 0.985 | locus YJL095W, strain BCK1, stronger effect = lower value 1.03 and 0.981 | locus YJL115W, strain asf1, stronger effect = lower value 0.974 | locus YJL129C, strain trk1, stronger effect = lower value 0.974 | locus YJL134W, strain LCB3, stronger effect = lower value 1.01 | locus YJL154C, strain vps35, stronger effect = lower value 0.999 | locus YJL164C, strain tpk1, stronger effect = lower value 1.01 | locus YJL166W, strain qcr8, stronger effect = lower value 0.986 | locus YJL168C, strain set2, stronger effect = lower value 1.01 | locus YJL187C, strain SWE1 (second series), stronger effect = lower value 1.03 | locus YJR043C, strain POL32, stronger effect = lower value 1.04 | locus YJR066W, strain TOR1, stronger effect = lower value 0.905
